# The campaign covered roughly 370,000 compounds. About 760 (0.21%) were called active. What follows is part of a selection rich in actives, with near analogues and random picks from the rest. A number with no mark means an inactive call.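 Rule for the calls: active = inhibition above a per-campaign cutoff: mean of compounds within control limits plus 3 SD (cut at about 15% in these data); inactive = the rest.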
# Biological target: Fibrinogen beta chain (Homo sapiens) (UniProt P02675)
# Assay: inhibitors of Tn6 peptide binding to fibrin DD(E), primary screen, biochemical, fluorescence polarization, human fibrin, Tn6 probe (AID 720509);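 note: 0% = median of all compound wells on the plate and 100% = blocking peptide control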
# Details: Fibrin DD(E) TRITC-Tn6 fluorescence polarization displacement; at 8.3 µM; hits give high values
# Chain of Fibrinogen beta chain (Homo sapiens) (P02675 whole entry, looked up): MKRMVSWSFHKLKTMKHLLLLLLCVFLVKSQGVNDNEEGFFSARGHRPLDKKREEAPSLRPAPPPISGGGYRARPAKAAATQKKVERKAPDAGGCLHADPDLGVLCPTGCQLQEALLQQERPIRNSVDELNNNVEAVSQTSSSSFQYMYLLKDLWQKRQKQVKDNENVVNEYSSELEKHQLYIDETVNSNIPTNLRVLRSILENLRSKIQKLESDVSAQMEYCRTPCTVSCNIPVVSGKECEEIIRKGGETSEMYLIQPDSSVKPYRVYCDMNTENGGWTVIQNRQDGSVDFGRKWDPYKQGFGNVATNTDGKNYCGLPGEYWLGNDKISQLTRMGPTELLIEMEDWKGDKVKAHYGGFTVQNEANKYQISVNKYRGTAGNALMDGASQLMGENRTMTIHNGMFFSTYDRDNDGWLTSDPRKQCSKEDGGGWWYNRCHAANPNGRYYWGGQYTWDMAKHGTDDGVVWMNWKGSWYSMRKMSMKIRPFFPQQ
row,Compound,inhibition
1,COc1ccc(Nc2nc(-c3cccnc3)nc3ccccc23)cn1,15.3% (active)
2,Nc1nc(SCC(=O)NNc2c(Cl)cc(Cl)cc2Cl)n[nH]1,8.94%
3,N#CC(=C1SC=CS1)c1nc(-c2ccccc2)cs1,4.25%
4,Cc1noc(C)c1CSCC(=O)Nc1ccc(Br)cc1Cl,-5.8%
5,COC(C/C=C/C(=O)[C@@H](C)OCc1ccccc1)OC,5.15%
6,O=C(CSc1n[nH]c(-c2cccnc2)n1)Nc1ccnc2ccccc12,-0.07%
7,Cc1c(C(=O)N(C)CCc2cnn(C)c2)oc2c(F)cccc12,3.62%
8,O=C(Nc1ccc(N2CCOCC2)cc1)c1cccc2c(-c3ccc(F)c(F)c3)coc12,-1.54%
9,COC(=O)c1cc(=O)n(-c2c(Cl)cc(C(F)(F)F)cc2Cl)[nH]1,0.92%
10,Cc1cc2cc(CNC(=O)c3cccs3)ccc2[nH]1,-2.34%
11,CCCCNC(=O)Nc1c(C)cc(SC#N)cc1C,-1.9%
12,Cn1ccc(=Nc2ccc(NC(=O)c3ccc(N=c4ccn(C)c5ccc([N+](=O)[O-])cc45)cc3)cc2)cc1,-6.27%
13,Cc1cc(NC(=O)CCC(=O)N(Cc2ccccc2)C(C(=O)NC2CCCC2)c2ccc(C)o2)no1 (stereo unspecified),-2.98%
14,CCOc1ccc(C(=O)Nc2cc(Cl)ccc2-n2cncn2)cc1OC,2.72%
15,S=c1[nH]cc(-c2ccc(Cl)cc2)n1-c1ccccc1,1.55%
16,COc1ccc(C(=O)OCc2cc(=O)n3ccsc3n2)cc1F,-0.34%
17,O=C(Nc1ccc2cn[nH]c2c1)c1ccc(S(=O)(=O)N2CCOCC2)cc1,3.58%
18,COc1ccc(N2C(=O)NC(NS(=O)(=O)c3ccc(Cl)cc3)(C(F)(F)F)C2=O)cc1 (stereo unspecified),16.5% (active)
19,Cc1ccc(C(=O)Cc2nnc(C)s2)cc1,-0.99%
20,Cc1ccc(CNC(=O)Cc2cn(C)c3ccccc23)cc1,-3.12%
21,CC(C)CCNC(=O)CC1C(=O)N(Cc2ccccc2)C(C)c2nc3ccccc3n21 (stereo unspecified),5.33%

row,Compound,inhibition
1,Cc1cc2ccccc2n1CCNC(=O)COc1ccc2ccccc2c1,52.5% (active)
2,CC(CNS(=O)(=O)c1ccc(Br)cc1)CN(C)C (stereo unspecified),-0.63%
3,O=C(CN1C(=O)NC2(CCCCCC2)C1=O)NCc1cccs1,-0.57%
4,CC(=O)N/C(=C\c1ccc(F)cc1)C(=O)NC(Cc1ccccc1)C(=O)O (stereo unspecified),2.99%
5,COc1cc2c(cc1OC)C(C(=O)Nc1cc(C)c(OC)c(C)c1)CC(=O)N2 (stereo unspecified),10.8%
6,COc1ccc(-c2c(-c3cc(OC)cc(OC)c3)n(C)c3ccc(-c4ccn[nH]4)cc23)cc1,7.03%
7,CC[C@@H]1CC2=C(C(=O)OC(C)(C)O2)[C@@H](CC)O1,-4.34%
8,CC(=O)N1CCCN(C2=Nc3ccccc3Sc3ccccc32)CC1,-3.1%
9,COc1ccc(Nc2nc(-c3ccccc3)cs2)cc1,16.7% (active)
10,Cc1noc(C)c1-c1nc(CSc2ccc(Cl)cc2)no1,-2.98%
11,Cc1cc2cc(CNC(=O)c3ccc(S(=O)(=O)N4CCOCC4)cc3)ccc2[nH]1,16% (active)
12,COc1ccc(C(CNC(=O)c2ccc(OCc3cscn3)cc2)N2CCCC2)cc1 (stereo unspecified),2.19%
13,O=[N+]([O-])c1ccccc1N/N=C1\CCc2ccccc21,-1.87%
14,COCCNc1nc2nonc2nc1N(C)Cc1ccc(C)cc1,-1.67%
15,CCOC(=O)N1CCN(Cc2nc(N)nc(Nc3ccc(C)cc3)n2)CC1,17% (active)
16,CCN(CC)CCCC(C)n1c2nc(=O)[nH]c(=O)c-2nc2cc(Cl)ccc21 (stereo unspecified),0.53%
17,O=S(=O)(NCC1CN(S(=O)(=O)c2ccc3c(c2)OCCO3)C1)c1c(F)cccc1F,0.97%
18,Cc1cc(=O)[nH]c(SCC(=O)Nc2ccc(F)cc2F)n1,-5.08%
19,Cc1ccc(C)c(C(C)NC(=O)C2CCCO2)c1 (stereo unspecified),0.84%
20,O=c1cc(Cn2nnc(-c3ccc(Cl)cc3)n2)nc2sccn12,16.1% (active)
21,N#Cc1ccc(S(=O)(=O)NCC(=O)OCC(=O)NCCc2ccccc2)cc1,-8.48%

row,Compound,inhibition
1,Cc1oc2nc(SCC(=O)NCc3cccnc3)nc(N)c2c1C,7.93%
2,O=C(CSCc1ccc([N+](=O)[O-])cc1)NCCSCc1ccccc1,2.74%
3,CCOC(=O)C(C)Oc1cccc2c(=O)n(CC(=O)N3CCc4ccccc43)ccc12 (stereo unspecified),-1.79%
4,Cc1cccc(C)c1N1CCN(S(=O)(=O)N2CCOCC2)CC1,-1.95%
5,O=C(c1ccc(F)cc1)c1cn(Cc2ccc(F)cc2)c2cc3c(cc2c1=O)OCCO3,-1.55%
6,O=C(Nc1nsc(-c2ccccc2)n1)c1ccncc1,1.55%
7,CN(CC(=O)Nc1ccccc1Cl)C(=O)c1ccccc1SCC(=O)N1CCCC1,-6.29%
8,COc1ccc2c(c1)CC[C@@H]1[C@@H]2CC[C@]2(C)C(=O)CC[C@@H]12,5.66%
9,O=C(COC(=O)c1ccc(F)cc1F)Nc1ncccn1,2.94%
10,O=C(CCN1C(=O)[C@H]2CC=CC[C@H]2C1=O)NCc1nc(-c2ccccc2)no1,1.52%
11,CC(C)Nc1ccc(-n2nc3ccccc3[n+]2[O-])cc1,-1.03%
12,CCOCCCNC(=O)c1c[nH]c2cc(C)ccc2c1=O,-0.35%
13,CCN(CC)P(=O)(C(NC(=O)OC)C(F)(F)C(F)(F)C(F)(F)C(F)F)N(CC)CC (stereo unspecified),0.37%
14,O=S(=O)(Nc1ccc(-n2cnnn2)cc1)c1ccc(Cl)cc1,-1.46%
15,O=C(CCl)NNc1cccc(Cl)n1,30.8% (active)
16,O=C(NCc1ccccc1Cl)C1CCN(c2ncnc3c2nc2n3CCCCC2)CC1,-4.73%
17,CCC1CCCCN1S(=O)(=O)Cc1ccccc1Cl (stereo unspecified),-7.39%
18,COCCN(Cc1nc(-c2ccc(C(F)(F)F)cc2)no1)C(C)C,-5.72%
19,CCOc1ccc(C(=O)Nc2cccc(-c3ccc4nncn4n3)c2)cc1,12.2%
20,Cc1nc2nc3c(cn2n1)C(=O)CC(c1ccccc1)C3 (stereo unspecified),4.63%
21,COc1ccc(Cc2nc3ccc(C(=O)N4CCC(N(C)C)C4)cc3o2)cc1 (stereo unspecified),2.22%

row,Compound,inhibition
1,CC(C)CN1CC(C)C(=O)N(c2ccccc2)C1=S (stereo unspecified),11.7%
2,CN(Cc1ccccc1)C(=O)CCC1CCN(C(=O)c2ccco2)CC1,-1.06%
3,Cc1nnc2n1N=C(c1ccc3c(c1)NC(=O)CO3)CS2,0.86%
4,O=C(NCC1CCCO1)c1ccccc1-c1nc(-c2ccccc2Cl)no1 (stereo unspecified),8.29%
5,Cc1ccc(CNC(=O)COc2ccc3c(c2)CCC3)cc1,-1.34%
6,C=C(C)CSc1nnc(-c2ccc(C)cc2)n1N,2.43%
7,COc1ccc(CCNC(=O)C(=O)NCC2CCCN2S(=O)(=O)c2cccs2)cc1OC (stereo unspecified),-8.21%
8,CCc1ccccc1NC(=S)Nc1cc(OC)c(NC(=O)C(C)C)cc1OC,52.5% (active)
9,COc1ccc(N(CC(=O)NC2CCCCC2)S(=O)(=O)c2c(C)[nH]c(=O)[nH]c2=O)cc1,6%
10,Cc1cc(NS(=O)(=O)c2ccc(NC(=O)CSc3nnc(-c4ccc(C(C)(C)C)cc4)n3Cc3ccco3)cc2)nc(C)n1,6.53%
11,CC(=O)c1ccc(OCCCC(=O)Nc2ccc(C)c(S(=O)(=O)N3CCOCC3)c2)cc1,6.11%
12,O=c1c2ccccc2nc2n1C(CSCc1cccc(C(F)(F)F)c1)CS2 (stereo unspecified),2.51%
13,COC(=O)C(=Nc1ccccc1)/C(C(=O)C(=O)N(C)c1ccccc1)=C(\O)c1ccc(Cl)cc1,-4.47%
14,CONc1nc2nonc2nc1NOC,15.3% (active)
15,O=C(CN1C(=O)CSC1=O)N1CCCC(Nc2ccc(F)cc2)C1 (stereo unspecified),-6.4%
16,O=C(NNc1cc(Cl)cc(Cl)c1)c1c(F)cccc1Cl,1.43%
17,COc1ccc(S(=O)(=O)NC(CC(=O)NCc2ccccc2OC)c2ccco2)cc1 (stereo unspecified),2.08%
18,CCOC(=O)N1CCN(S(=O)(=O)c2ccc(-n3cnnn3)cc2)CC1,7.12%
